# Results from PubChem BioAssay AID504465 (National Center for Advancing Translational Sciences (NCATS), 2011).
# In all, about 2,100 compounds went through this assay and about 210 (10%) were called active. About 53% were inconclusive and are not listed. This is one part of the list. Values without a mark were called inactive. Calls follow the shape of the dose curve; as a rule, active = well fitted inhibition curve with a large enough effect; inconclusive = small, poorly fitted or top-dose-only effect, or effect the other way; inactive = no such curve, though single readings can be large or run the other way.
# Experiment: IN Cell qHTS Assay for Inhibitors of the mTORC1 Signaling Pathway in MEF (Tsc2-/-, p53-/-) Cells: Sytravon; also: nearly all actives have a fitted effect of over 60% in size
# Settings: phospho-rpS6 immunofluorescence, 24 h; series mostly up to 38.3 µM; activity, negative = inhibition: at the top concentration
# In short: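 Immunofluorescence of rpS6 phosphorylation (Ser235/236) in mouse embryonic fibroblasts lacking Tsc2 and p53, after 24 h compound exposure; Hoechst-normalized signal imaged, each well scored as % active cells relative to rapamycin (7.5 nM) and DMSO controls.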
# Potency is read from the fitted curve at half-maximal effect.
SMILES,"activity, negative = inhibition [%]",Potency
CCCOc1ccc(CNC(=O)CCCn2nc(C)c3sc4ccccc4c3c2=O)cc1,-12.9,
CCC1CN(C(=O)NCc2cccc(OC)c2)c2cc(Cl)ccc2O1 (stereo not given),-9.57,
COc1ccc(NC(=O)c2nc(S(=O)(=O)Cc3ccc(C)cc3)ncc2Cl)cc1,,2.61 µM (active)
O=C(NCCSc1c(-c2ccc(F)cc2)[nH]c2ccccc12)c1ccc(S(=O)(=O)N2CCOCC2)cc1,4.61,
COc1ccc(CCCc2nnc(SCC(=O)Nc3cccc(F)c3C)o2)cc1,-25.4,
Cc1ccc(S(=O)(=O)c2nc(-c3cccs3)oc2SCC(=O)Nc2cc(C)cc(C)c2)cc1,,16.5 µM (active)
COc1ccc(C(=O)c2cn(Cc3cccc(C)c3)c3cc4c(cc3c2=O)OCO4)cc1,23.3,
CCCCN(CCCNC(=O)c1cc(Nc2ccc(OC)c(OC)c2)nc2ccccc12)Cc1ccccc1,,2.33 µM (active)
CCN(CC)c1nc2ccccc2nc1C(=O)Nc1ccc(C(C)=O)cc1,-4.22,
Cc1ccc(CSc2oc(-c3ccco3)nc2S(=O)(=O)c2ccc(Cl)cc2)cc1,9.59,
Cc1cccc(N2CCN(c3ncnc4c3nc3n4CCCCC3)CC2C)c1 (stereo not given),,14.7 µM (active)
CC(=O)Nc1c(C(=O)Nc2ccccc2F)oc2ccccc12,-23.3,
CC(C)c1ccc(CNCCSc2nnnn2C)cc1,78.1,
COc1ccc(-c2nc(SCC(=O)Nc3ccc4c(c3)OCO4)c(-c3ccc(OC)cc3)[nH]2)cc1,-30.5,
Cc1nn(-c2ccc(N3CCOCC3)nn2)c(C)c1CCC(=O)NCc1ccccc1F,-3.08,
COc1ccc(NC(=O)c2c(C)oc3ccc(O)c(CN4CCN(Cc5ccccc5)CC4)c23)cc1Cl,-18.9,
O=C(NCCCc1nc2ccccc2n1Cc1ccccc1F)c1ccco1,-18.6,
Cc1cccc(NS(=O)(=O)c2ccc3[nH]c4c(c3c2)CCCCCC4)c1,-4.07,
O=c1[nH]c(SCc2ccc(Br)cc2)nc2c1CCCC2,-18.7,
COc1cc(C(=O)Nc2cc(C)c(O)c(-c3nc4ccccc4s3)c2)cc(OC)c1OC,-76.9,
Cc1ccc(C(=O)n2nc(C)c(S(=O)(=O)N3CCCCCC3)c2C)cc1,0.537,
O=C(NCC1CCN(Cc2ccccc2F)CC1)Nc1ccc(F)c(Cl)c1,-11.3,
COc1cc(Nc2nc(SCC(=O)c3ccc(Cl)c(Cl)c3)nc3ccccc23)cc(OC)c1,-6.06,
Cc1c(Cl)cccc1NC(=O)NCc1c(-n2cccc2)sc2c1CCCC2,3.66,

SMILES,"activity, negative = inhibition [%]",Potency
CCOc1ccccc1NC(=O)Cn1c(=O)n(CCC(=O)NCc2ccc3c(c2)OCO3)c(=O)c2ccccc21,,4.65 µM (active)
Cc1cc(C)cc(NC(=O)C2CCCN2S(=O)(=O)c2ccc3nc(-c4ccccc4)[nH]c3c2)c1 (stereo not given),-4.65,
COc1ccccc1NC(=O)Cn1c(SCC(=O)Nc2ccc(F)cc2)nc2ccccc21,-4.21,
O=S(=O)(c1ccccc1)n1nc(-c2ccc(Cl)cc2)nc1NCc1ccc(F)cc1,14.6,
O=C(NCCCc1nc2ccccc2n1Cc1ccc(Cl)cc1)c1ccco1,-10.8,
CC1C(=O)N2CCCc3cc(S(=O)(=O)Nc4ccc(Br)cc4F)cc1c32 (stereo not given),,14.7 µM (active)
CCc1ccc(S(=O)(=O)c2nnn(-c3cccc(C)c3)c2N)cc1,2.14,
COc1ccc(OC)c(NC(=O)Cn2c(=O)n(Cc3ccccc3)c(=O)c3ccccc32)c1,-2.9,
CCCCC1CCC(C(=O)N2CC(=O)Nc3ccc(F)cc3C2c2ccc(F)cc2)CC1 (stereo not given),,16.5 µM (active)
Cc1c(Cl)cccc1NC(=O)c1ccc2c(c1)nnn2C1CCCC1,-0.577,
COc1ccc(NC(=O)CSCc2cnn(-c3ccccc3)c2-n2cccc2)cc1,-17.9,
CCCCN1C(=O)C(O)(c2c(C)[nH]c3ccccc23)c2ccccc21 (stereo not given),-20,
CCC(=O)N1CCc2cc(Br)cc(S(=O)(=O)N3CCCC(C(=O)Nc4ccc(CC)cc4)C3)c21 (stereo not given),-0.347,
CCS(=O)(=O)c1oc(-c2ccc(F)cc2)nc1S(=O)(=O)c1ccc(Br)cc1,,2.93 µM (active)
COc1ccc(NC(=O)c2ccco2)cc1NC(=O)COc1ccc(Cl)c(C)c1,-24,
CC(C)c1ccc(NC(=O)CSC2=Nc3ccccc3C3=NC(CCC(=O)NCc4ccc(F)cc4)C(=O)N23)cc1 (stereo not given),-1.18,
COC(=O)COc1ccc(-c2nnc(Nc3ccc(O)cc3)c3ccccc23)cc1,-15.2,
COc1ccc(CNC(=O)C2CCC(CNS(=O)(=O)c3cccs3)CC2)cc1 (stereo not given),21.6,
Cc1ccc(NC(=O)CCNS(=O)(=O)c2cccc3nonc23)cc1Cl,5.36,
CCCn1c(=O)sc2cc(NC(=O)c3ccc(OC)c(Br)c3)ccc21,17,
CCOc1ccc(NC(=O)Cn2c(=O)cc(C)c3c(C)nn(C)c32)cc1,-14.9,
CCN(CC)CCCNC(=O)c1nn(C)c2c1CSc1ccccc1-2,3.66,
Cc1ccccc1CSCCNC(=O)C1CCN(S(=O)(=O)Cc2ccccc2)CC1,-21.6,
COc1ccc(-c2ccc(CCC(=O)O)n2-c2cc(Cl)ccc2O)cc1,-13.7,

SMILES,"activity, negative = inhibition [%]",Potency
COc1cccc(CNC(=O)CCn2cccn2)c1,0.892,
CCSc1oc(-c2ccc(F)cc2)nc1S(=O)(=O)c1ccc(C)cc1,-11.9,
CCCS(=O)(=O)c1ncc(Cl)c(C(=O)Nc2c(C(=O)Nc3ccccc3)oc3ccccc23)n1,,2.07 µM (active)
CCOc1cc(C2c3c(-c4ccc(Br)cc4)n[nH]c3C(=O)N2c2ccc(Cl)cc2)ccc1O (stereo not given),-96.1,
Cc1ccc2nc(N3CCC(C(=O)N4CCN(c5cccc(Cl)c5)CC4)CC3)[nH]c2c1,10.7,
Cc1cc(NC(=O)C2CCC(CNS(=O)(=O)c3ccc(Br)s3)CC2)ccc1Br (stereo not given),-23,
CCOc1cccc(NC(=O)C2CC(=O)N(CC)C(=Nc3ccc(F)cc3)S2)c1 (stereo not given),-11.8,
CC(C)c1ccc(NC(=O)c2ccc3c(c2)CCCN3S(C)(=O)=O)cc1,-64.6,
CCOc1ccccc1C(=O)N(Cc1ccco1)Cc1ccccc1F,-13.7,
Cc1ccc(NC(=O)CSc2nc(-c3cccs3)cc(C(F)(F)F)n2)cc1C,-19.5,
CSc1ccccc1NC(=O)CCS(=O)(=O)c1nc(-c2cccs2)cc(C(F)(F)F)n1,3.05,
O=C(Cn1cc(SCc2cccc(C(F)(F)F)c2)c2ccccc21)N1CCCCCC1,-22.9,
CCCNC(=O)C1CCN(Cc2cc3ccccc3n2Cc2ccccc2)CC1,-17.9,
Cc1ccccc1NC(=O)Cn1c(=O)n(-c2ccc(CC(=O)NCC3CCCO3)cc2)c(=O)c2ccccc21 (stereo not given),7.61,
Cc1ccc(-n2c(SCc3nc(-c4ccccc4C)no3)nnc2-c2ccncc2)cc1C,-7.02,
CCS(=O)(=O)N1CC(=O)N(c2ccc(Cl)cc2C)C(C)(C(=O)NC2CCCCC2)C1 (stereo not given),-2.96,
O=C1C(Nc2ccccc2)=CC(c2ccc(Br)cc2)N1c1ccccc1 (stereo not given),-8.7,
CCOC(=O)c1sc2ccccc2c1S(=O)(=O)Nc1ccc(CC)cc1,0,
Cc1ccc(-c2noc(CCCC(=O)NCc3ccco3)n2)cc1,-11.7,
CCCN1C(=O)C(Cc2nc3ccccc3c(=O)n2CC)c2ccccc21 (stereo not given),-18.6,
CCc1nnc(NC(=O)c2nc(S(=O)(=O)Cc3ccc(C)cc3)ncc2Cl)s1,,20.7 µM (active)
Cc1ccc(S(=O)(=O)Nc2cccc(-c3ccc(N4CCC(C)CC4)nn3)c2)s1,1.3,
Cc1ccc(NC(=O)c2cc(S(=O)(=O)N3CCc4ccccc43)ccc2F)cc1Cl,6.25,
COc1ccc(-n2cc(C(=O)N(CCN(C)C)Cc3ccccc3)c3ccccc3c2=O)cc1,-28.9,

SMILES,"activity, negative = inhibition [%]",Potency
CCS(=O)(=O)c1ncc(Cl)c(C(=O)Nc2ccc(S(=O)(=O)N(C)c3ccccc3)cc2)n1,,0.927 µM (active)
COC(=O)c1sccc1S(=O)(=O)N(CC(=O)Nc1ccc(C)cc1)c1ccccc1,0.187,
CCOC(=O)CSc1nc(-c2ccccc2)cc(C(F)(F)F)c1C#N,,9.27 µM (active)
O=C(Nc1nnc(-c2cc(Cl)ccc2Cl)o1)c1ccc2c(c1)OCCO2,15.6,
Cc1cccc(NC(=O)c2nc(S(C)(=O)=O)ncc2Cl)c1,,2.61 µM (active)
COc1ccc(CCN2C(=O)c3[nH]nc(-c4ccccc4O)c3C2c2cccc(OC)c2)cc1 (stereo not given),,20.7 µM (active)
Cc1ccc(S(=O)(=O)c2nnn3c2nc(NCc2cccs2)c2sccc23)cc1,-14.6,
CC1CCCCN1CC(=O)N1CCCc2c1c(=O)oc1ccc(OCc3ccccc3)cc21 (stereo not given),,13.1 µM (active)
CC(C)c1ccc(NC(=O)c2cc(S(=O)(=O)NCCC3=CCCCC3)ccc2F)cc1,6.25,
CSc1cccc(Nc2cc(C(=O)NCCCN(Cc3ccccc3)C(C)C)c3ccccc3n2)c1,0,
Cc1ccccc1C(=O)Nc1cccc(OCc2cc(=O)n3cccc(C)c3n2)c1,-3.41,
CCOc1ccc(NC(=O)CSc2c3c(nc4ccccc24)CCCC3)cc1,-97,
CN(C)c1ccc(/C=C(\C#N)c2nc(-c3ccc(Cl)c(Cl)c3)cs2)cc1,0.289,
COc1ccc(CC(=O)Nc2sc3c(c2C(=O)Nc2cccc(C)c2)CCCCC3)cc1,,11.7 µM (active)
Cc1ccc(OCCn2c(CNc3cccc(C)c3)nc3ccccc32)cc1,3.56,
CCCCOc1cccc(C(=O)N2CCN(CCc3ccncc3)CC2)c1,-60.4,
CCc1c(C)nc2nncn2c1NCc1ccc(Cl)cc1,-7.07,
CCOc1ccc(C2=C(C(C)=O)Sc3nnc(C)n3N2C(C)=O)cc1,-20.9,
COc1cc2cc(CNc3ccc(C)cc3)c(=O)n(CC(=O)Nc3ccc(F)cc3F)c2cc1OC,-16.6,
CCOc1ccc(-c2c(C)nn3c(C)c(C(=O)Nc4cccc(Cl)c4C)cnc23)cc1OCC,-10.9,
COc1ccc(Cn2c(C(=O)O)c(CNC3CCCCCC3)c3ccc(OC)cc32)cc1,-22.6,
CCOc1ccc(OCC)c(NS(=O)(=O)c2ccc(-c3coc(C)n3)cc2)c1,-11.1,
O=C(COC(=O)c1cccc(NC(=O)c2ccc(Br)cc2)c1)c1ccc(Br)cc1,9.28,
